In PubChem BioAssay:
Active and inactive are the calls of the source. Unless noted, no rule for the calls is given here.

Key:
[1] = HepG2 liver cancer cell viability effects, profiling panel, resazurin fluorescence, 24 h, PK04 Diversity Set (AID 1172); details: higher = more signal
[2] = basal S. cerevisiae growth modulation, no modifier, primary screen, OD600, strain BY4716, 24 h, basal condition (AID 1173); details: OD600, 24 h, higher = more signal, called active from +8 up or from −8 down
[3] = MM1S myeloma cell viability, profiling panel, resazurin fluorescence, basal, 24 h, PK04 Diversity Set (AID 1174); details: higher = more signal, called active from +8 up or from −8 down;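 also: MM1S multiple myeloma cell line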
[4] = target: Dihydroorotate dehydrogenase (quinone), mitochondrial (Plasmodium falciparum (isolate 3D7)) (UniProt Q08210); experiment: PfDHODH enzyme inhibitors, primary screen, biochemical, C-terminal His tag, absorbance 600 nm (AID 1175); details: DCIP absorbance 600 nm, higher = more signal, called active from +8 up or from −8 down;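 also: recombinant parasite enzyme with a five histidine tag at its C terminus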
Chain of Dihydroorotate dehydrogenase (quinone), mitochondrial (Plasmodium falciparum (isolate 3D7)) (Q08210 whole entry, looked up): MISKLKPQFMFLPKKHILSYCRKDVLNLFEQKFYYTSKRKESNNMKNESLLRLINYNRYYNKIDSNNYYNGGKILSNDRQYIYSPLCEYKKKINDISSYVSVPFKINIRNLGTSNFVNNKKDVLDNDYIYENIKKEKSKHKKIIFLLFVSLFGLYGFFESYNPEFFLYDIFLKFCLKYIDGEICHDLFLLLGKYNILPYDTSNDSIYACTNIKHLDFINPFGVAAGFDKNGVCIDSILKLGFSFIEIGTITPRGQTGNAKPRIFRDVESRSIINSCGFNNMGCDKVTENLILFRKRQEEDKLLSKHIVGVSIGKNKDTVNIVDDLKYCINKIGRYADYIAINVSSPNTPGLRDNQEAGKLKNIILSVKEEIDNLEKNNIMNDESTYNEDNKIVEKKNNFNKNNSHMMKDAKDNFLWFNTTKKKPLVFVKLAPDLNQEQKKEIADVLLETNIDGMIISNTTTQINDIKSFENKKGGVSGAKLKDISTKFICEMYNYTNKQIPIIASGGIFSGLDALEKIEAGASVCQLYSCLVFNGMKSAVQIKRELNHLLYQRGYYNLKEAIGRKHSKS

[5] = P. aeruginosa biofilm formation inhibitors, primary screen, strain PAO1, LB-PBS medium, absorbance 600 nm (AID 1176); details: P. aeruginosa PAO1 growth/biofilm, A600, 12 h; higher = more signal
[6] = S. cerevisiae RM11-1a growth modifiers, primary screen, strain RM11-1a, OD600, basal, 24 h (AID 1177); details: OD600, 24 h, higher = more signal, called active from +8 up or from −8 down;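 also: cultures grown under basal conditions with no added stressor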
[7] = E. coli acrAB mutant growth effects, primary screen, E. coli filamentation inducers, strain DRC39, OD650, 24 h (AID 1178); details: higher = more signal, called active from +8 up or from −8 down;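 also: growth measured as culture turbidity by optical density at 650 nm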
[8] = E. coli acrAB mutant growth effects, primary screen, E. coli filamentation inducers, strain DRC39, OD650, 48 h (AID 1179);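 also: screen aims at cell division blockers that make cells filament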; details: E. coli DRC39 delta-acrAB growth, higher = more signal, called active from +8 up or from −8 down
[9] = RPMI8226 myeloma cell viability, profiling panel, resazurin fluorescence, basal, 24 h, PK04 Diversity Set (AID 1180); details: higher = more signal;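 also: RPMI8826 multiple myeloma cell line at 5000 cells per well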
[10] = target: E3 ubiquitin-protein ligase XIAP (Homo sapiens) (UniProt P98170); experiment: XIAP binders, primary screen, biophysical, small-molecule microarray, fluorescence 635 nm (AID 1181); details: small-molecule microarray binding, higher = more signal;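 also: score merges 667 nm emission and signal to noise over triplicate slides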
Chain of E3 ubiquitin-protein ligase XIAP (Homo sapiens) (P98170 whole entry, looked up): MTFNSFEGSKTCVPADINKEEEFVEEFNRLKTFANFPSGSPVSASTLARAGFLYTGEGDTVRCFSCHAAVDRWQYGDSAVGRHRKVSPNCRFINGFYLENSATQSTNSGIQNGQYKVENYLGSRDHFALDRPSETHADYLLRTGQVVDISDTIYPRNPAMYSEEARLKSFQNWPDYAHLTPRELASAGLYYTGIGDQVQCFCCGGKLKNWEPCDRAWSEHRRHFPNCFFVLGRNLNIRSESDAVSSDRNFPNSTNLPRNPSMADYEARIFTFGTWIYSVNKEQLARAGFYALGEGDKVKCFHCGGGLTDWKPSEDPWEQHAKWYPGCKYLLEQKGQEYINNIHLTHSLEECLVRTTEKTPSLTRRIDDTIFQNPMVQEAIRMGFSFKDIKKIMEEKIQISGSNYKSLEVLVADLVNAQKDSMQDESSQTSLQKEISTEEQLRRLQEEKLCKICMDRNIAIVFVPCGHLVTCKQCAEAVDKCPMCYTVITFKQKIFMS

[11] = test system: XIP peptide (Xip251-270) binding; experiment: small-molecule binders of XIP peptide, primary screen, biochemical, small-molecule microarray, fluorescence 635/667 nm, 0.1 µg/mL protein (AID 1182); details: fluorescent protein binding, 635 nm, higher = more signal, called active from +8 up or from −8 down
[12] = test system: XIP peptide (Xip251-270); experiment: small-molecule binders of XIP peptide, primary screen, biochemical, small-molecule microarray, fluorescence 635/667 nm, 0.5 µg/mL protein (AID 1183); details: small-molecule microarray binding, fluorescence 635 nm; higher = more signal
[13] = Plasmodium falciparum growth inhibition, primary screen, strain 3D7, DAPI fluorescence, 100 nL (AID 1184);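 also: parasites grown inside human red blood cells in medium with human serum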; details: P. falciparum 3D7 growth, 3 d, higher = more signal
[14] = target: Homeobox protein Hox-A13 (Mus musculus) (UniProt Q62424); experiment: inhibitors of HoxA13-DNA binding, primary screen, biochemical, fluorescence polarization, labeled oligonucleotide (AID 1185); details: 15 min, higher = more signal, called active from +8 up or from −8 down
Chain of Homeobox protein Hox-A13 (Mus musculus) (Q62424 whole entry, looked up): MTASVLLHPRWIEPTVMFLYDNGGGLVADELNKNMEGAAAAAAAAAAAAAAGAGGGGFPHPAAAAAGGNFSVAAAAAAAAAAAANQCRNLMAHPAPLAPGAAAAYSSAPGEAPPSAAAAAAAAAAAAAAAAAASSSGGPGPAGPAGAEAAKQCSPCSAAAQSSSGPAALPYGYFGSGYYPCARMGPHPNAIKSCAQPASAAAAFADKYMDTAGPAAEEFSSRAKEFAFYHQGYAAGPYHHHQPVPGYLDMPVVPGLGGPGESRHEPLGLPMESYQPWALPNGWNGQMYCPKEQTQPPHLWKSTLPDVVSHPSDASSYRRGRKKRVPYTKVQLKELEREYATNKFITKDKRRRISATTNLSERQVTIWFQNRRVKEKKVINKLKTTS

[15] = inhibitors of hydroxyurea-induced Chk1 phosphorylation, primary screen, imaging, HeLa, phospho-Chk1 antibody, percent positive cells (AID 1186); details: hydroxyurea-induced phospho-Chk1 immunofluorescence imaging, higher = more signal
[16] = inhibitors of hydroxyurea-induced Chk1 phosphorylation, primary screen, imaging, HeLa, phospho-Chk1 nuclear intensity (AID 1187); details: hydroxyurea-induced phospho-Chk1 immunofluorescence imaging, higher = more signal

| Compound | z-score [1] | z-score [2] | z-score [3] | composite z-score [4] | z-score [5] | z-score [6] | z-score [7] | z-score [8] | z-score [9] | composite z-score [10] | composite z-score [11] | composite z-score [12] | z-score [13] | z-score [14] | z-score [15] | z-score [16] |
| --- | --- | --- | --- | --- | --- | --- | --- | --- | --- | --- | --- | --- | --- | --- | --- | --- |
| CC(=O)NCCCC[C@@H]1NC(=O)[C@@H]2C[C@H](C(=O)NCc3ccc(F)cc3)[C@H](c3ccc(O)cc3)N2C1=O | -0.0579 | -0.462 (inactive) | -0.276 (inactive) | -1.13 (inactive) | -0.226 (inactive) | -0.985 (inactive) | 0.304 (inactive) | -0.598 (inactive) | 0.473 | 0.105 | 1.64 (inactive) | 1.01 | -0.448 | -1.2 (inactive) | 0.0701 (inactive) | 0.0917 (inactive) |
| O=C1O[C@@H](c2ccccc2)[C@@H](c2ccccc2)N2[C@@H](c3ccc(O)cc3)[C@]3(C(=O)Nc4ccccc43)[C@@H](C(=O)NC[C@H](O)c3ccccc3)[C@H]12 | 1.42 | -0.882 (inactive) | 0.616 (inactive) | 0.609 (inactive) | -0.489 (inactive) | 0.0813 (inactive) | 0.389 (inactive) | -0.163 (inactive) | -0.273 | 0.272 | 0.737 (inactive) | 0.232 | 1.15 | -5.08 (inactive) | -0.0877 (inactive) | -0.173 (inactive) |
| Cc1cccc(/C=C/C=O)c1 | 0.033 | -2.91 (inactive) | -0.0488 (inactive) | -1.16 (inactive) | 0.13 (inactive) | -0.181 (inactive) | 0.578 (inactive) | 0.35 (inactive) | 0.387 | -0.0559 | 0.43 (inactive) | 0.838 | 0.787 | -1.05 (inactive) | 0.381 (inactive) | 0.412 (inactive) |
| O=C(NCc1ccccc1)[C@@H]1c2ccccc2C(=O)N(Cc2cc(F)cc(C(F)(F)F)c2)[C@H]1c1ccc(CO)cc1 | -0.745 | -0.633 (inactive) | -0.569 (inactive) | 0.131 (inactive) | 0.472 (inactive) | -0.517 (inactive) | 0.771 (inactive) | 0.675 (inactive) | 0.127 | -0.0207 | 0.818 (inactive) | 0.941 | -0.0341 | -2.88 (inactive) | -1.07 (inactive) | -1.29 (inactive) |
| NC(=O)NCC#Cc1ccc2c(c1)[C@]1(C(=O)N2)[C@H](c2ccc(O)cc2)N2[C@H](c3ccccc3)[C@H](c3ccccc3)OC(=O)[C@H]2[C@@H]1C(=O)N1CCN(c2ncccn2)CC1 | -0.271 | 0.244 (inactive) | 0.965 (inactive) | -0.154 (inactive) | 1.18 (inactive) | 0.517 (inactive) | 0.247 (inactive) | 0.0093 (inactive) | 1.24 | -0.0004 | 0.17 (inactive) | 0.466 | -0.136 | -1.61 (inactive) | 0.477 (inactive) | 1.04 (inactive) |
| O=C1C2C=CC(C(O)c3ccc(-c4ccccc4)s3)N(Nc3ccccc3F)C2C(=O)N1c1ccccc1 (centres undefined) | -1.5 | 0.025 (inactive) | -1.38 (inactive) | 0.853 (inactive) | 0.366 (inactive) | 1.19 (inactive) | -0.516 (inactive) | -0.795 (inactive) | -1.6 | 0.0101 | 0.251 (inactive) | 0.734 | -0.531 | 0.151 (inactive) | 0.184 (inactive) | 0.414 (inactive) |
| COC(=O)C(CC#Cc1ccc2c(c1)[C@]1(C(=O)N2)[C@H](C(=O)N2CCCCCCC2)[C@H]2C(=O)O[C@H](c3ccccc3)[C@H](c3ccccc3)N2[C@@H]1c1ccccc1OCCO)C(=O)OC | -0.198 | 0.946 (inactive) | -0.0924 (inactive) | -4.91 (inactive) | 1.22 (inactive) | 0.0478 (inactive) | -1.19 (inactive) | -0.513 (inactive) | 0.218 | 2.41 | 8 (inactive) | 1.04 | -2.21 | 1.03 (inactive) | 0.0041 (inactive) | 0.0484 (inactive) |
| COc1ccc([Si](C)(C)[C@H]2[C@H](CC(=O)N3CCC[C@H]3CO)O[C@@]3(C(=O)N(Cc4cccc(N5CCC5=O)c4)c4ccccc43)[C@@H]2C)cc1 | -1.26 | 0.124 (inactive) | -0.616 (inactive) | -7.33 (inactive) | 0.507 (inactive) | 1.23 (inactive) | 0.791 (inactive) | 0.473 (inactive) | -0.826 | -0.152 | 0.185 (inactive) | 0.543 | -2.04 | -3.58 (inactive) | 0.307 (inactive) | 0.429 (inactive) |
| [N-]=[N+]=Nc1ccccc1C[C@]1(C(=O)N2CCCCC2)N=C(c2ccc(OCCCO)cc2)O[C@H]1c1ccccc1N=[N+]=[N-] | -0.776 | -0.254 (inactive) | -3.52 (inactive) | 0.584 (inactive) | 1.07 (inactive) | 0.975 (inactive) | -0.125 (inactive) | -0.319 (inactive) | -4.29 | 0.0727 | 1.01 (inactive) | 0.659 | -2.34 | -1.63 (inactive) | -0.0268 (inactive) | 0.205 (inactive) |
